Active and inactive are the calls of the source.
What was measured:
[1] = system: Plasmodium falciparum Sir2 (PF13_0152, Sir2A); experiment: Plasmodium falciparum Sir2A binding compounds – biochemical, small-molecule microarray, 635 nm fluorescence, primary screen (AID 1098); settings: fluorescence 635 nm, higher = more signal;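 further: score merges spot fluorescence intensity with its signal-to-noise ratio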
[2] = probe aDKK1 binding to arrayed compounds – biochemical, biotinylated probe, 635/667 nm fluorescence, primary screen (AID 1099); settings: small-molecule microarray, higher = more signal;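 further: score merges 667nm spot fluorescence with signal to noise across triplicate slides; reference of the scale not given here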
[3] = probe aCHRDL2 binding to arrayed compounds – biochemical, biotinylated probe, 635/667 nm fluorescence, primary screen (AID 1100); settings: small-molecule microarray, higher = more signal
[4] = change in splice reporter luminescence, either direction, cell-based, HEK293, spliceosome inhibition project, primary screen (AID 1101); settings: HEK293 splicing luciferase reporter, 24 h, higher = more signal, called active from +8 up or from −8 down;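 further: HEK293 cells carrying a splicing-competent luciferase reporter gene; test concentration not given here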
[5] = target: Fibroblast growth factor 10 (Homo sapiens) (UniProt O15520); experiment: compounds binding fibroblast growth factor 10 – biochemical, small-molecule microarray, 635 nm fluorescence, primary screen (AID 1102); settings: FGF10 binding, fluorescence 635 nm, higher = more signal
[6] = system: glycogen synthase kinase-3 (GSK3A per assay name; protocol says GSK3B); experiment: compounds binding glycogen synthase kinase-3 – biochemical, small-molecule microarray, 635 nm fluorescence, GSK3A, primary screen (AID 1103); settings: fluorescence 635 nm, higher = more signal; further: the record names both GSK3A and GSK3B
[7] = target: Epidermal growth factor receptor (Homo sapiens) (UniProt P00533); experiment: compounds binding epidermal growth factor receptor – biochemical, small-molecule microarray, 635 nm fluorescence, primary screen (AID 1104); settings: EGFR binding, higher = more signal;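 further: score merges 667 nm emission intensity with spot signal to noise over triplicate slides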
[8] = target: Follistatin-related protein 3 (Homo sapiens) (UniProt O95633); experiment: compounds binding follistatin-related protein 3 – biochemical, small-molecule microarray, 635 nm fluorescence, primary screen (AID 1105); settings: FSTL3 binding, higher = more signal;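 further: score merges emission near 667 nm and signal to noise per printed spot across three slides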
[9] = target: Dickkopf-related protein 1 (Homo sapiens) (UniProt O94907); experiment: small molecules binding DKK1 protein – biochemical, small-molecule microarray, 635 nm fluorescence scan, primary screen (AID 1106); settings: higher = more signal;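 further: score merges emission near 667 nm with signal to noise over three replicate slides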
[10] = system: Inhibin beta A chain (activin A); experiment: small molecules binding activin A – biochemical, small-molecule microarray, 635 nm fluorescence scan, primary screen (AID 1107); settings: INHBA, higher = more signal;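 further: mouse activin A protein probed at 4.33 µg/mL on printed slides; score merges bound-protein fluorescence near 667 nm with spot signal-to-noise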

Chain of Fibroblast growth factor 10 (Homo sapiens) (O15520 whole entry, looked up): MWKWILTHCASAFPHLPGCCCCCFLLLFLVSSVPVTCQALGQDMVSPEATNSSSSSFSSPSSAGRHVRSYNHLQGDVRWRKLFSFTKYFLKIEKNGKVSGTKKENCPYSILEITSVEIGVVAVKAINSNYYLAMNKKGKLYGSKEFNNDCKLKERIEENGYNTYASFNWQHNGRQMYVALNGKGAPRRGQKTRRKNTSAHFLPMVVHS
Chain of Epidermal growth factor receptor (Homo sapiens) (P00533 whole entry, looked up): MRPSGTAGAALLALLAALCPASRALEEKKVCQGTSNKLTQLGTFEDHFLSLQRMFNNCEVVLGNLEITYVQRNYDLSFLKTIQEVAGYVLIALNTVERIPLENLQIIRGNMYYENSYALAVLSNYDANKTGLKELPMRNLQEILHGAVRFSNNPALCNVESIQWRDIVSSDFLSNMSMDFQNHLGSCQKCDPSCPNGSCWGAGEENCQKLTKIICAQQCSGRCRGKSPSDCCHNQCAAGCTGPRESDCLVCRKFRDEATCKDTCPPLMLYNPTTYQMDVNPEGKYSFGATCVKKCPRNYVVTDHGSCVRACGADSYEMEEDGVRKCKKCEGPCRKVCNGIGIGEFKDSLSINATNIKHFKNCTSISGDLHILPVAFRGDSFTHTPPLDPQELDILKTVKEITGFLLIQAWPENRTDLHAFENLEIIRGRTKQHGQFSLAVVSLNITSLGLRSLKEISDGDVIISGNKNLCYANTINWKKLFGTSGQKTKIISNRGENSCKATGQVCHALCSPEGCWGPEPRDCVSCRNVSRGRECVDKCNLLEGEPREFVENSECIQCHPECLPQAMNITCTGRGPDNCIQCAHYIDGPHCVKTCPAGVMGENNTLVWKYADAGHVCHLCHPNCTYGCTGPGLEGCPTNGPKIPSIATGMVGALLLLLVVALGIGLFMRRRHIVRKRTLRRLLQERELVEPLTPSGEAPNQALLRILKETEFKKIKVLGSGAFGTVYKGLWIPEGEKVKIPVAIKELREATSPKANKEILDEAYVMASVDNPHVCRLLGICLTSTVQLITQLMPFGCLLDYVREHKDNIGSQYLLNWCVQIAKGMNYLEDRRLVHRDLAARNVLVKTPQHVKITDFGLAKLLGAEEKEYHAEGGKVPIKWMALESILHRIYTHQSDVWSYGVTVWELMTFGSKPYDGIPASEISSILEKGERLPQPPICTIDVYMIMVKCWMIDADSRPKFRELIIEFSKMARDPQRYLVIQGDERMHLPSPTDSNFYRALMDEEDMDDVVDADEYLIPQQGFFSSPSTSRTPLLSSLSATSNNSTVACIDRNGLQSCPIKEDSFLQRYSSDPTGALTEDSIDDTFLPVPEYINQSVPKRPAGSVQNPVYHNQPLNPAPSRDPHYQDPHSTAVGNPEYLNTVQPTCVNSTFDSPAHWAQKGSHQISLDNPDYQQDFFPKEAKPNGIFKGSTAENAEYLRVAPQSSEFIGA
Chain of Follistatin-related protein 3 (Homo sapiens) (O95633 whole entry, looked up): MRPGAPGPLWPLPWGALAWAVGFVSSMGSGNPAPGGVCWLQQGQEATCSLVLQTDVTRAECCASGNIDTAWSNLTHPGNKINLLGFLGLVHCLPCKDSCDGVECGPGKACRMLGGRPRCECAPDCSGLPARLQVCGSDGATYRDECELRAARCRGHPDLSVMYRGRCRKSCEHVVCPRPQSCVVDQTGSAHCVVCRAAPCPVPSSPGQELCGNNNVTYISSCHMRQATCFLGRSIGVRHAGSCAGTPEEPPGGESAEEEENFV
Chain of Dickkopf-related protein 1 (Homo sapiens) (O94907 whole entry, looked up): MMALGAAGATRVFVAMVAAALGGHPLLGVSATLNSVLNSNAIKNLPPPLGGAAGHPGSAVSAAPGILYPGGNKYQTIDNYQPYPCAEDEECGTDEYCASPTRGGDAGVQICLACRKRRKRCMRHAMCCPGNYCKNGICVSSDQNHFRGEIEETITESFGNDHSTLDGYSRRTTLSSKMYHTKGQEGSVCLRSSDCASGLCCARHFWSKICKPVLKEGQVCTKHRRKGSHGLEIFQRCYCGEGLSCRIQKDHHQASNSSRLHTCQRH

Structure (SMILES)	composite z-score [1]	composite z-score [2]	composite z-score [3]	z-score [4]	composite z-score [5]	composite z-score [6]	composite z-score [7]	composite z-score [8]	composite z-score [9]	composite z-score [10]
COc1ccc([Si](C)(C)[C@H]2[C@H](CCO)O[C@@]3(C(=O)N(Cc4ccc(N5CCOC5=O)cc4)c4ccccc43)[C@@H]2C)cc1	0.901	-0.0663	0.171	-1.15 (inactive)	-0.0921	-0.155	-0.197	-0.0181	-0.524	0.416
C=CCC(OC(C)=O)[C@@H]1[C@@H](N(Cc2ccc(-c3cccc(C(F)(F)F)c3)o2)C(=O)Cc2ccc(OC)cc2)c2cc(OCCCO)ccc2N1C(=O)c1ccc2ccccc2n1 (stereo not given in full)	0.51	-0.107	0.621	-0.492 (inactive)	0.104	-1.24	-0.567	0.0391	0.062	1.58
Cc1ccccc1C(O)C1C=CC2C(=O)N(c3ccccc3)C(=O)C2N1Nc1ccccc1F (stereo not given)	1.31	0.938	1.23	0.476 (inactive)	0.77	0.45	0.153	0.836	-0.6	1.04
COc1ccc(C(O)C2C=CC3C(=O)N(C)C(=O)C3N2Nc2ccc([N+](=O)[O-])cc2[N+](=O)[O-])cc1OCc1ccccc1 (stereo not given)	0.994	1.23	1.24	1.16 (inactive)	0.895	0.858	0.0333	0.84	-0.508	0.718
CCOC(=O)C1=CC[C@@H](c2ccccc2)N(S(=O)(=O)c2ccc(C)cc2)[C@H]1C#N	1.54	0.507	0.56	0.705 (inactive)	0.417	0.73	-0.106	-0.111	-0.377	-0.0426
CC(=O)NCCCC[C@@H]1NC(=O)[C@H]2C[C@@H](C(=O)NCCCCCC[N+](C)(C)C)[C@@H](c3ccc(O)cc3)N2C1=O	1.71	-0.186	-0.414	-0.652 (inactive)	0.348	0.612	0.173	0.946	1.23	0.965
C=CCC(OC(C)=O)[C@@H]1[C@@H](N(Cc2ccc(-c3ccccc3)cc2)C(=O)c2ccc(C)cc2)c2cc(OCCCO)ccc2N1C(=O)c1ccc2ccccc2c1 (stereo not given in full)	-0.376	-0.165	-0.093	-1.36 (inactive)	0.265	-0.549	-0.0575	0.168	-0.134	0.944
COCCOC(=O)N1C(=O)[C@@]2(c3cc(C#CCCO)ccc31)[C@H](C(=O)N1CCc3cc(OC)c(OC)cc3C1)[C@H]1C(=O)O[C@H](c3ccccc3)[C@H](c3ccccc3)N1[C@@H]2c1ccccc1OCCO	1.64	-0.232	0.0036	-0.961 (inactive)	1.42	1.29	0.861	1.32	0.35	0.748
CN(C)CCCC[C@@H]1NC(=O)[C@H]2C[C@@H](C(=O)NCc3ccc(F)cc3)[C@@H](c3ccc(O)cc3)N2C1=O	0.298	0.0179	-0.4	0.163 (inactive)	1.2	0.902	0.0583	0.571	0.776	0.853
COC(=O)c1c(CC[C@@H](CO)NC(=O)N[C@@H](Cc2ccccc2)Cn2cc(-c3cncn3C)nn2)oc(C(C)=O)c1C(=O)OC	0.942	-0.193	-0.192	-1.71 (inactive)	0.481	0.352	-0.913	0.367	-0.376	-0.721
CC(=O)c1ccc(C(O)C2C=CC3C(=O)NC(=O)C3N2Nc2ccc(Cl)cc2Cl)cc1 (stereo not given)	0.366	0.947	1.02	0.58 (inactive)	0.554	-0.454	0.0262	0.141	-0.291	1.03
COCCOC(=O)N1C(=O)[C@@]2(c3cc(C#CCNC(N)=O)ccc31)[C@H](C(=O)NC[C@H](O)c1ccccc1)[C@H]1C(=O)O[C@H](c3ccccc3)[C@H](c3ccccc3)N1[C@@H]2c1ccc(OCCO)cc1	1.44	0.398	0.782	-0.204 (inactive)	0.872	0.939	0.565	0.898	0.301	0.649
CCCC[C@@H]1C[C@H]1[C@@H](NC(=O)c1ccc(C(F)(F)F)cc1)c1ccc(C(=O)OC)cc1	0.234	0.172	0.158	-1.22 (inactive)	0.743	0.352	0.6	1.09	0.583	1.32
CC(C)C[C@@H]1NC(=O)[C@H]2C[C@@H](C(=O)NCCCCCNC(=O)CS)[C@@H](c3ccc(O)cc3)N2C1=O	1.56	-0.0363	0.203	0.0983 (inactive)	1.08	1.33	0.521	0.848	1.01	0.0563
C=CC[C@]1(C(=O)N(C)C)COC(c2ccc(OCCCO)cc2)=N1	1.6	0.98	1.26	-0.858 (inactive)	0.772	0.248	-0.737	-0.438	-0.0393	0.465
Cc1ccc(S[C@]2(C(=O)NCCN3CCOCC3)CC(=O)N(C3CCCCC3)[C@@H]2c2ccc(CO)cc2I)cc1	0.567	-0.69	-0.13	-0.341 (inactive)	1.29	1.19	0.0803	1.19	-0.0675	0.714

Structure (SMILES)	composite z-score [1]	composite z-score [2]	composite z-score [3]	z-score [4]	composite z-score [5]	composite z-score [6]	composite z-score [7]	composite z-score [8]	composite z-score [9]	composite z-score [10]
CN(C)CCCCNC(=O)[C@H]1C[C@H]2C(=O)NCC(=O)N2[C@H]1c1cccc(OCCO)c1	0.828	-0.173	0.084	-0.706 (inactive)	1.02	-0.54	0.138	0.186	0.168	-0.09
COCCOC(=O)N1C(=O)[C@@]2(c3ccccc31)[C@H](C(N)=O)[C@H]1C(=O)O[C@H](c3ccccc3)[C@H](c3ccccc3)N1[C@@H]2c1ccc(OCCO)cc1	0.537	-0.122	0.093	0.172 (inactive)	1.08	1.3	0.0401	1.1	0.253	0.319
NCCCC[C@@H]1NC(=O)[C@H]2C[C@@H](C(=O)NCc3ccc(F)cc3)[C@@H](c3ccc(O)cc3)N2C1=O	1.6	0.831	1.07	0.374 (inactive)	0.186	1.33	0.117	1	0.496	1.2
COCC(=C=CC[C@@H](O)c1cccc(OCCO)c1)C[C@@H](O)COCc1ccccc1	0.264	0.613	0.67	-0.51 (inactive)	1.4	1.19	-0.623	0.416	-0.267	0.717
CCOC(=O)C1=C(C(=O)OCC)N(S(=O)(=O)CC[Si](C)(C)C)[C@H](c2ccccc2)CC1	0.461	0.879	0.845	0.37 (inactive)	0.8	1	0.313	0.971	-0.111	0.955
CCCCC(=C=CC[C@@H](O)c1ccc(OCCO)cc1)C[C@@H](O)c1ccccn1	0.381	-0.0087	-0.162	0.0171 (inactive)	0.279	0.382	-0.123	0.588	0.414	0.981
COC(=O)[C@@]1(Cc2ccc(F)cc2)[C@H]2c3cc(C(=O)N4CCCC4)n(CCO)c3C[C@H]2CN1C(=O)c1ccccc1	1.33	0.532	0.977	-0.495 (inactive)	0.597	-0.166	-0.244	-0.479	-0.572	0.671
CC[C@H](C)C(=O)O[C@H]1CC[C@]2(C)C3=C(CCC2C1(C)C)[C@]1(C)CC[C@H]([C@H](C)CCCC(C)C)[C@@]1(C)CC3 (stereo not given in full)	0.479	-0.0754	-0.314	-0.634 (inactive)	0.48	0.634	0.65	0.487	0.474	0.0848
CCOC(=O)C1=CC[C@@H](c2ccc(F)cc2)N(S(=O)(=O)c2ccc(C)cc2)[C@H]1c1ccc([N+](=O)[O-])cc1	0.681	0.0684	0.373	-0.689 (inactive)	0.914	0.988	-0.24	0.485	-0.453	0.537
[N-]=[N+]=NCc1ccccc1[C@@H]1OC(c2ccc(OCCCO)cc2)=N[C@]1(Cc1ccccc1)C(=O)NCc1ccccc1	0.869	-0.0406	0.996	-1.29 (inactive)	0.769	0.113	0.131	0.529	-0.154	0.656
O=c1cccc(-c2ccccc2C(F)(F)F)o1	-0.722	1.15	0.567	0.756 (inactive)	-0.382	-0.363	-0.955	-0.722	-0.469	1.11
[N-]=[N+]=NCc1ccccc1C[C@]1(C(=O)O)COC(c2ccc(OCCCO)cc2)=N1	0.991	0.261	1.12	0.544 (inactive)	-0.472	-1.19	-0.756	-0.757	-1.27	0.616
CC(C)(C)OC(=O)CC[C@]1(C(N)=O)N=C(c2ccc(OCCCO)cc2)O[C@H]1c1ccccc1CN=[N+]=[N-]	1.62	1.11	1.2	-0.26 (inactive)	1.44	1.28	-0.643	0.0115	-0.395	0.0976
O=C1O[C@@H](c2ccccc2)[C@@H](c2ccccc2)N2[C@@H](c3ccc(O)cc3)[C@]3(C(=O)Nc4ccc(C#CC5=CCCCC5)cc43)[C@@H](C(=O)N3CCCCCCC3)[C@H]12	1.6	1.53	1.25	-1.28 (inactive)	0.66	1.29	0.623	1.35	0.485	1.79
COCCCNC(=O)[C@@H]1c2ccccc2C(=O)N(Cc2cc(C(F)(F)F)cc(C(F)(F)F)c2)[C@H]1c1ccc(CO)cc1	-1.09	1.15	0.291	-0.475 (inactive)	-0.0413	0.0135	-0.301	0.142	0.346	0.92
CCC(CC)C(O)C1C=CC2C(=O)N(C)C(=O)C2N1N1CCCCC1 (stereo not given)	0.669	1.72	0.906	1.58 (inactive)	0.91	0.93	0.411	1.43	0.233	0.539
